The record followed here is PubChem BioAssay (Tox21).

Inconclusive results are not listed. Values without a mark were called inactive. Active and inactive are the calls of the source. Calls follow the shape of the full dose curve.
% is scaled to controls: 0 for no effect and ±100 for the full control effect.
Also: nearly all actives have a fitted effect of over 45% in size.

The first experiment can be described thus: p53 small molecule agonists, cell-based qHTS assay with human liver microsomes: qHTS cell viability counter screen (AID 1963579). Also: potency is read from the fitted curve at half-maximal effect. Particulars: p53RE-bla HCT-116 viability, ATP luminescence, 16 h, HLM; series mostly up to 66 µM; activity change, negative = cytotoxicity: at the top concentration. The method, boiled down:
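Viability of p53RE-bla cells is measured as CellTiter-Glo luminescence following a 16 h, 37 C incubation with compound, liver microsomes from human donors and NADPH.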
On the technique in general: Quantitative high-throughput screening tests each substance at several concentrations.
Consider `CCCCCCC(CO)CCCC` (configuration not stated), for which the “activity change, negative = cytotoxicity” value was 2.03%.

As for `NC(=O)C(=O)N/N=C/c1ccc([N+](=O)[O-])o1`, the “activity change, negative = cytotoxicity” value was -0.534% [at 30.3 µM].

For the compound `O=S(O)O`, the activity change, negative = cytotoxicity is -0.784% [at 13.5 µM].

As to `COc1cc(C(=O)NS(=O)(=O)c2ccccc2C)ccc1Cc1cn(C)c2ccc(NC(=O)OC3CCCC3)cc12`, the “activity change, negative = cytotoxicity” value is -29.6% [at 30.3 µM].

Consider `O=C1O[C@@H]2[C@@H](O)[C@H](O)O[C@@H]2[C@H]1O`, for which the “activity change, negative = cytotoxicity” value is 3.86%.

As for `CCc1ccc(CC)cc1`, the “activity change, negative = cytotoxicity” value was 0.198%.

On to `CC(C)(C)N(CCO)CCO`, for which the “activity change, negative = cytotoxicity” value is 1.05%.

For the compound `O=CCCc1ccccc1`, the “activity change, negative = cytotoxicity” value was -6.4%.

Consider `Cc1oc(-c2ccccc2)nc1CCC(=O)c1ccc(CC2SC(=O)NC2=O)cc1` (configuration not stated), for which the “activity change, negative = cytotoxicity” value is 1.81% [at 30.3 µM].

Turning to `CCCCNc1ccc(NCCCC)c2c1C(=O)c1ccccc1C2=O`, the activity change, negative = cytotoxicity was -5.72% [at 13.5 µM].

As to `O=C(O)c1ccncc1`, the “activity change, negative = cytotoxicity” value is 3.15%.

For the compound `Clc1cc(Cl)c(-c2c(Cl)c(Cl)cc(Cl)c2Cl)cc1Cl`, the “activity change, negative = cytotoxicity” value is 2.27% [at 30.3 µM].

With `CC(=O)N(CC(O)CN(C(C)=O)c1c(I)c(C(=O)NCC(O)CO)c(I)c(C(=O)NCC(O)CO)c1I)c1c(I)c(C(=O)NCC(O)CO)c(I)c(C(=O)NCC(O)CO)c1I` (configuration not stated), the “activity change, negative = cytotoxicity” value was -6.53% [at 30.3 µM].

On to `CCCCCCCCCCCCS(=O)(=O)Cl`, for which the activity change, negative = cytotoxicity was 0.65% [at 13.5 µM].

In the case of `CCNC(=O)N1CCN(CCCC(c2ccc(F)cc2)c2ccc(F)cc2)CC1`, the “activity change, negative = cytotoxicity” value was 29% [at 30.3 µM].

On to `CC/C=C\CCOC(=O)c1ccccc1`, for which the “activity change, negative = cytotoxicity” value is -2.8%.

In the case of `CCc1cc(Cc2cc(CC)cc(C(C)(C)C)c2O)c(O)c(C(C)(C)C)c1`, the “activity change, negative = cytotoxicity” value was -1.37%.

For the compound `CCC1=C(C)CN(C(=O)NCCc2ccc(S(=O)(=O)NC(=O)NC3CCC(C)CC3)cc2)C1=O` (configuration not stated), the “activity change, negative = cytotoxicity” value was -0.179% [at 30.3 µM].

Take `CCOC(=O)C1=C(C)NC(C)=C(C(=O)OC)C1c1cccc(Cl)c1Cl` (configuration not stated): the “activity change, negative = cytotoxicity” value is -17.8% [at 30.3 µM].

For `Clc1ccnc(Cl)n1`, the “activity change, negative = cytotoxicity” value was -8.56%.

For `OCC(CO)(CO)COCC(CO)(CO)CO`, the “activity change, negative = cytotoxicity” value is 7.23%.

Regarding `CCOC(=O)/C=C/C(=O)O`, the “activity change, negative = cytotoxicity” value was -1.22%.

On to `CCCCC`, for which the “activity change, negative = cytotoxicity” value was -3.38%.

In the case of `CC(C(=O)O)c1ccc(C(=O)c2ccccc2)s1` (configuration not stated), the “activity change, negative = cytotoxicity” value is 20.6% [at 30.3 µM].

Take `CCCCCCC(=O)OCC`: the “activity change, negative = cytotoxicity” value was 13%.

Take `CC1(C)S[C@@H]2[C@H](NC(=O)C(C(=O)O)c3ccccc3)C(=O)N2[C@H]1C(=O)O` (some centres not stated): the Potency is 177 nM (active).

Turning to `CC(CC(C#N)(c1ccccc1)C(C)C)N(C)C` (configuration not stated), the “activity change, negative = cytotoxicity” value is -22.6% [at 30.3 µM].

For `O=P(O)(O)C(O)(Cc1cccnc1)P(=O)(O)O`, the “activity change, negative = cytotoxicity” value was -10.7% [at 30.3 µM].

Turning to `C=CCCCC`, the “activity change, negative = cytotoxicity” value is 2.84%.

As to `CCCCCCCC1CCCC1=O` (configuration not stated), the “activity change, negative = cytotoxicity” value is 3.68%.

Another experiment can be described thus: p53 small molecule agonists, cell-based qHTS assay with rat liver microsomes: qHTS cell viability counter screen (AID 1963580). The conditions noted are these: p53RE-bla HCT-116 + rat microsomes, ATP viability, 16 h; series mostly up to 66 µM; activity change, negative = cytotoxicity: at the top concentration. The method, boiled down:
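Viability is assessed in parallel with the p53 reporter read: HCT-116 p53RE-bla cells receive compounds plus rat microsomes and NADPH (0.5 mg/mL final apiece), incubate 16 h at 37 C, and then CellTiter-Glo luminescence is recorded.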
`CC(C)OCC1CO1` (configuration not stated): the “activity change, negative = cytotoxicity” value was 13.7%.

For `S=C(SSSSSSC(=S)N1CCCCC1)N1CCCCC1`, the activity change, negative = cytotoxicity is -21.4% [at 13.5 µM].

Take `CO[Si](CCCS)(OC)OC`: the “activity change, negative = cytotoxicity” value was 0.963%.

Turning to `NC(=O)C(=O)N/N=C/c1ccc([N+](=O)[O-])o1`, the “activity change, negative = cytotoxicity” value is -2.06% [at 30.3 µM].

As for `CC(C)OC(=O)C(C(=O)OC(C)C)=C1SC=CS1`, the “activity change, negative = cytotoxicity” value is -18.1% [at 30.3 µM].

Turning to `O=S(O)O`, the activity change, negative = cytotoxicity is 11.9% [at 13.5 µM].

For the compound `COc1cc(C(=O)NS(=O)(=O)c2ccccc2C)ccc1Cc1cn(C)c2ccc(NC(=O)OC3CCCC3)cc12`, the “activity change, negative = cytotoxicity” value is -1.67% [at 30.3 µM].

As to `O=C1O[C@@H]2[C@@H](O)[C@H](O)O[C@@H]2[C@H]1O`, the “activity change, negative = cytotoxicity” value is 0.185%.

In the case of `CC(C)(C)N(CCO)CCO`, the “activity change, negative = cytotoxicity” value was -2.79%.

On to `O=CCCc1ccccc1`, for which the “activity change, negative = cytotoxicity” value is 3.74%.

On to `Cc1oc(-c2ccccc2)nc1CCC(=O)c1ccc(CC2SC(=O)NC2=O)cc1` (configuration not stated), for which the “activity change, negative = cytotoxicity” value was 3.12% [at 30.3 µM].

With `O=C(O)c1ccncc1`, the “activity change, negative = cytotoxicity” value is -7.57%.

For `Clc1cc(Cl)c(-c2c(Cl)c(Cl)cc(Cl)c2Cl)cc1Cl`, the “activity change, negative = cytotoxicity” value is 0.556% [at 30.3 µM].

Turning to `CC/C=C\CCOC(=O)c1ccccc1`, the “activity change, negative = cytotoxicity” value was 2.15%.

Turning to `CCc1cc(Cc2cc(CC)cc(C(C)(C)C)c2O)c(O)c(C(C)(C)C)c1`, the “activity change, negative = cytotoxicity” value was -19.2%.

Consider `CCC1=C(C)CN(C(=O)NCCc2ccc(S(=O)(=O)NC(=O)NC3CCC(C)CC3)cc2)C1=O` (configuration not stated), for which the “activity change, negative = cytotoxicity” value is 2.15% [at 30.3 µM].

Consider `CCOC(=O)C1=C(C)NC(C)=C(C(=O)OC)C1c1cccc(Cl)c1Cl` (configuration not stated), for which the “activity change, negative = cytotoxicity” value is -7.08% [at 30.3 µM].

`OCC(CO)(CO)COCC(CO)(CO)CO`: the “activity change, negative = cytotoxicity” value is 4.83%.

Turning to `OCc1ccccn1`, the “activity change, negative = cytotoxicity” value was 3.46% [at 30.3 µM].

Consider `CCOC(=O)/C=C/C(=O)O`, for which the “activity change, negative = cytotoxicity” value was -4.94%.

With `Cc1ccc2c(c1)c1c3n2CCNC3CCC1` (configuration not stated), the “activity change, negative = cytotoxicity” value was 1.16% [at 30.3 µM].

With `CCOc1ccccc1N`, the “activity change, negative = cytotoxicity” value is -19%.

As for `CCCCCCC(=O)OCC`, the “activity change, negative = cytotoxicity” value is -5.33%.

Turning to `NS(=O)(=O)c1cc(C(=O)NN2C[C@H]3[C@H]4CCC(C4)[C@H]3C2)ccc1Cl`, the “activity change, negative = cytotoxicity” value was -6.69% [at 30.3 µM].

`CC1(C)S[C@@H]2[C@H](NC(=O)C(C(=O)O)c3ccccc3)C(=O)N2[C@H]1C(=O)O` (some centres not stated): the “activity change, negative = cytotoxicity” value is 5.49% [at 30.3 µM].

On to `CC(CC(C#N)(c1ccccc1)C(C)C)N(C)C` (configuration not stated), for which the “activity change, negative = cytotoxicity” value was -0.496% [at 30.3 µM].

As for `O=P(O)(O)C(O)(Cc1cccnc1)P(=O)(O)O`, the “activity change, negative = cytotoxicity” value was -13.9% [at 30.3 µM].

`C=CCCCC`: the “activity change, negative = cytotoxicity” value is 3.8%.

`CCCCCCCC1CCCC1=O` (configuration not stated): the “activity change, negative = cytotoxicity” value was 2.37%.

Another experiment in a line: p53 small molecule agonists, cell-based qHTS assay: qHTS cell viability counter screen (AID 1963581). The conditions noted are these: p53RE-bla HCT-116 viability, ATP luminescence, 16 h; series mostly up to 66 µM; activity change, negative = cytotoxicity: at the top concentration. Summed up: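 HCT-116 p53RE-bla cells, 4,000/well, plated 5 h before compound pin transfer; 16 h at 37 C; bla substrate 2 h RT; then CellTiter-Glo, 30 min RT, luminescence.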
Take `CCCCCCC(CO)CCCC` (configuration not stated): the “activity change, negative = cytotoxicity” value was 6.48%.

Consider `S=C(SSSSSSC(=S)N1CCCCC1)N1CCCCC1`, for which the activity change, negative = cytotoxicity is 9.63% [at 13.5 µM].

`O=C(CCCN1CCC(O)(c2ccc(Br)cc2)CC1)c1ccc(F)cc1`: the “activity change, negative = cytotoxicity” value was 12.9% [at 30.3 µM].

For the compound `CC(C)OC(=O)C(C(=O)OC(C)C)=C1SC=CS1`, the “activity change, negative = cytotoxicity” value was 0.776% [at 30.3 µM].

On to `O=S(O)O`, for which the activity change, negative = cytotoxicity was 16.3% [at 13.5 µM].

As for `O=C1O[C@@H]2[C@@H](O)[C@H](O)O[C@@H]2[C@H]1O`, the “activity change, negative = cytotoxicity” value was -4.76%.

Take `CCc1ccc(CC)cc1`: the “activity change, negative = cytotoxicity” value is 9.7%.

For the compound `CC(C)(C)N(CCO)CCO`, the “activity change, negative = cytotoxicity” value was -2.14%.

As to `Cc1oc(-c2ccccc2)nc1CCC(=O)c1ccc(CC2SC(=O)NC2=O)cc1` (configuration not stated), the “activity change, negative = cytotoxicity” value was 8.13% [at 30.3 µM].

Turning to `CCCCNc1ccc(NCCCC)c2c1C(=O)c1ccccc1C2=O`, the activity change, negative = cytotoxicity is -1.83% [at 13.5 µM].

Take `O=C(O)c1ccncc1`: the “activity change, negative = cytotoxicity” value was -0.716%.

In the case of `CC(=O)N(CC(O)CN(C(C)=O)c1c(I)c(C(=O)NCC(O)CO)c(I)c(C(=O)NCC(O)CO)c1I)c1c(I)c(C(=O)NCC(O)CO)c(I)c(C(=O)NCC(O)CO)c1I` (configuration not stated), the “activity change, negative = cytotoxicity” value was 16.8% [at 30.3 µM].

Take `CCCCCCCCCCCCS(=O)(=O)Cl`: the activity change, negative = cytotoxicity is -1.69% [at 13.5 µM].

`CCNC(=O)N1CCN(CCCC(c2ccc(F)cc2)c2ccc(F)cc2)CC1`: the “activity change, negative = cytotoxicity” value is 1.93% [at 30.3 µM].

Turning to `CC/C=C\CCOC(=O)c1ccccc1`, the “activity change, negative = cytotoxicity” value is 8.77%.

Turning to `CCOC(=O)C1=C(C)NC(C)=C(C(=O)OC)C1c1cccc(Cl)c1Cl` (configuration not stated), the “activity change, negative = cytotoxicity” value was 9.79% [at 30.3 µM].

In the case of `Clc1ccnc(Cl)n1`, the “activity change, negative = cytotoxicity” value was 1.11%.

Turning to `OCC(CO)(CO)COCC(CO)(CO)CO`, the “activity change, negative = cytotoxicity” value was -15.6%.

`OCc1ccccn1`: the “activity change, negative = cytotoxicity” value is -7.31% [at 30.3 µM].

Turning to `CCCCC`, the “activity change, negative = cytotoxicity” value is 11.9%.

On to `CCOc1ccccc1N`, for which the “activity change, negative = cytotoxicity” value was -26.3%.

`CC(C(=O)O)c1ccc(C(=O)c2ccccc2)s1` (configuration not stated): the “activity change, negative = cytotoxicity” value was 5.68% [at 30.3 µM].

In the case of `CCCCCCC(=O)OCC`, the “activity change, negative = cytotoxicity” value was -16.4%.

In the case of `CC1(C)S[C@@H]2[C@H](NC(=O)C(C(=O)O)c3ccccc3)C(=O)N2[C@H]1C(=O)O` (some centres not stated), the “activity change, negative = cytotoxicity” value is -5.93% [at 30.3 µM].

On to `CC(CC(C#N)(c1ccccc1)C(C)C)N(C)C` (configuration not stated), for which the “activity change, negative = cytotoxicity” value was 13.1% [at 30.3 µM].

With `O=P(O)(O)C(O)(Cc1cccnc1)P(=O)(O)O`, the “activity change, negative = cytotoxicity” value is 4.84% [at 30.3 µM].

Consider `C=CCCCC`, for which the “activity change, negative = cytotoxicity” value is 0%.

In the case of `CCCCCCCC1CCCC1=O` (configuration not stated), the “activity change, negative = cytotoxicity” value was 5.12%.
